{
  "source": "the antibiotic and cytotoxicity screens of Wong et al. (2023)",
  "note": "Screen size: about 39,000 compounds; about 3,300 (8.5%) were called active. The entries come from a sample that favours actives as a whole.",
  "data": [
    {"tested_on": "HepG2", "assay": "cytotoxicity call (relative viability < 0.9)", "settings": "10 µM", "values": [
      {"smiles": "C[C@@H]1CCCCO[C@@H](CN(C)C(=O)NC2CCCCC2)[C@H](C)CN([C@H](C)CO)C(=O)c2cc(NC(=O)CCC(F)(F)F)ccc2O1", "cytotoxicity call": "inactive"},
      {"smiles": "C[C@H]1CN([C@@H](C)CO)C(=O)c2cc(NS(=O)(=O)c3ccccc3)ccc2O[C@H]1CN(C)Cc1ccc(Oc2ccccc2)cc1", "cytotoxicity call": "inactive"},
      {"smiles": "C[C@@H]1CN([C@@H](C)CO)C(=O)c2cc(N(C)C)ccc2O[C@@H](C)CCCCO[C@H]1CN(C)C(=O)Nc1cccc2ccccc12", "cytotoxicity call": "inactive"},
      {"smiles": "C[C@H]1CN([C@@H](C)CO)C(=O)Cc2cc(N(C)C)ccc2O[C@@H]1CN(C)S(=O)(=O)c1ccc(Cl)cc1", "cytotoxicity call": "inactive"},
      {"smiles": "CC(C)NC(=O)Nc1ccc2c(c1)CC(=O)N([C@@H](C)CO)C[C@@H](C)[C@@H](CN(C)S(=O)(=O)c1cccs1)O2", "cytotoxicity call": "active"},
      {"smiles": "NS(=O)(=O)OC[C@H]1C[C@@H](Nc2ccnc3cc(-c4cccc(SC(F)(F)F)c4)nn23)[C@H](O)[C@@H]1O", "cytotoxicity call": "active"},
      {"smiles": "C[C@@H]1CN([C@@H](C)CO)C(=O)Cc2cc(NC(=O)NC3CCCCC3)ccc2O[C@H]1CN(C)C(=O)Nc1cccc2ccccc12", "cytotoxicity call": "inactive"},
      {"smiles": "NCc1ccc(C(=O)N2CCCCC2)cc1", "cytotoxicity call": "inactive"},
      {"smiles": "NC(=O)c1ncn([C@H]2O[C@@H](COP(=O)(O)O)[C@@H](O)[C@@H]2O)c1N", "cytotoxicity call": "inactive"},
      {"smiles": "C[C@@H]1CCCCO[C@@H](CN(C)Cc2ccc(C(F)(F)F)cc2)[C@H](C)CN([C@H](C)CO)C(=O)c2cc(NC(=O)CCC(F)(F)F)ccc2O1", "cytotoxicity call": "inactive"},
      {"smiles": "C[C@@H]1CN([C@H](C)CO)S(=O)(=O)c2ccc(-c3cncnc3)cc2O[C@@H]1CN(C)C(=O)Cc1cccnc1", "cytotoxicity call": "inactive"},
      {"smiles": "Cc1noc(C)c1NC(=O)Nc1ccc2c(c1)C(=O)N([C@@H](C)CO)C[C@H](C)[C@@H](CN(C)C(=O)Nc1ccccc1)OCCCC[C@H](C)O2", "cytotoxicity call": "inactive"},
      {"smiles": "COc1ccc(NC(=O)Nc2ccc3c(c2)C(=O)N([C@H](C)CO)C[C@@H](C)[C@H](CN(C)S(=O)(=O)c2ccc(F)cc2)OCCCC[C@H](C)O3)cc1", "cytotoxicity call": "active"},
      {"smiles": "C[C@@H]1CN([C@@H](C)CO)C(=O)c2cc(NS(=O)(=O)c3cccs3)ccc2O[C@@H](C)CCCCO[C@@H]1CN(C)C(=O)NC1CCCCC1", "cytotoxicity call": "inactive"},
      {"smiles": "C[N+](C)(C)CCCCCCNC(=O)[C@H]1C[C@H]2C(=O)N3CCC[C@H]3C(=O)N2[C@H]1c1cccc(OCCO)c1", "cytotoxicity call": "inactive"},
      {"smiles": "C[C@@H]1CCCCO[C@H](CN(C)Cc2ccc(C(=O)O)cc2)[C@@H](C)CN([C@H](C)CO)C(=O)c2cc(NS(=O)(=O)c3ccccc3)ccc2O1", "cytotoxicity call": "inactive"},
      {"smiles": "C[C@H]1CCCCO[C@H](CN(C)S(=O)(=O)c2ccc(F)cc2)[C@@H](C)CN([C@@H](C)CO)C(=O)c2cc(NC(=O)Cc3ccccc3)ccc2O1", "cytotoxicity call": "inactive"},
      {"smiles": "C[C@H](CO)N1C[C@H](C)[C@H](CN(C)Cc2ccc(Cl)c(Cl)c2)Oc2c(NC(=O)Nc3ccc4c(c3)OCO4)cccc2C1=O", "cytotoxicity call": "inactive"},
      {"smiles": "COc1ccc(COCC23Oc4ccccc4[C@H]([C@H]2CO)n2c(c4ccccc4c(-c4ccccc4)c2=O)N3C)cc1", "cytotoxicity call": "active"},
      {"smiles": "C[N+](C)(CCOc1ccccc1)Cc1ccccc1.O=C([O-])c1cc2ccccc2cc1O", "cytotoxicity call": "inactive"},
      {"smiles": "Cc1ccc(S(=O)(=O)N(C)C[C@@H]2Oc3cc(C#Cc4ccncc4)ccc3S(=O)(=O)N([C@H](C)CO)C[C@H]2C)cc1", "cytotoxicity call": "active"},
      {"smiles": "NCc1cn(-c2ccccc2)nc1C12CC3CC(CC(C3)C1)C2", "cytotoxicity call": "active"}
    ]}
  ]
}
